# “And” between values parts separate entries of the source, which are not always exact repeats. Identical values can stand only once. Results filed as inconclusive are left out. The source made the active and inactive calls. Rule for the calls, unless noted: active = hit-call score of the fitted dose curve at least 0.9, where 1 is the maximum; inconclusive = response in the unintended direction; inactive = score below 0.9.
# Experiments:
# [1] = CEETOX_H295R_MTT_cell_viability: Viability Assessment in the CeeTox HT-H295R MTT Assay (AID 2283718; active = hit-call score of the fitted dose curve at least 0.9, where 1 is the maximum; inactive = score below 0.9;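 for AC50: curve fitted both ways so AC50 may mark viability loss or gain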)
# In short: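 MTT reduction (0.5 mg/ml, 4 h at 37 C; absorbance at 570 and 650 nm) gave viability as background-corrected percent change versus controls. H295R cells had 48 h forskolin (10 uM) prestimulation, then 48 h chemical exposure at 0.1% DMSO.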
# [2] = ACEA_ER_AUC_viability: ACEA Biosciences xCELLigence Real-Time Cell Analysis on Estrogen Receptor Agonism for Viability (AID 2283782);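 note: hit means loss of impedance signal meaning reduced cell growth or viability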
# In short: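 Viability endpoint: reduced impedance area under the curve relative to DMSO, recorded by real-time electrode sensing over ~80 h of continuous exposure. Duplicate plates of T47D in hormone-depleted medium; eight concentrations, 1:4 dilutions, 100 uM maximum.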
# [3] = biological target: Luciferin 4-monooxygenase (Photinus pyralis) (UniProt P08659); test: CCTE_Simmons_QuantiLum_inhib_2: CCTE's Firefly Luciferase Inhibition Assay, Simmons Lab (AID 2283767);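 for AC50: potency for inhibitors that lower luciferase luminescence relative to DMSO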
# In short: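 Cell-free QuantiLum luciferase, 5 ng/well; compounds 5 nM–87.5 uM final, 8 conc, 0.5% DMSO; 30 min, 37C, dark. Detection reagent (150 uM D-luciferin, 147 uM dATP, CoA, DTT, pH 7.8 final) injected per well, kinetic luminescence. Triplicate biological replicates.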
# [4] = STM_H9_OrnCyssISnorm_ratio: Stemina devTOX quickPredict H9 human embryonic stem cell (hESC)-based Assay for Ornithine (ORN):Cystine (CYSS) Ratio (AID 2283714)
# In short: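 Ratio of internal-standard-normalized ornithine to cystine, measured by UPLC-HRMS in spent media from the last 24 h. H9 cells kept pluripotent, dosed 72 h with daily media and compound renewal; DMSO 0.1% serves as baseline.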
# [5] = ACEA_AR_agonist_AUC_viability: ACEA Biosciences xCELLigence Real-Time Cell Analysis on Androgen Receptor Agonism for Viability (AID 2283775);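 for AC50: viability read 80 hours after compound addition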
# In short: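 Viability endpoint from xCELLigence impedance in 22Rv1 prostate cells at 80 h. Eight-point series, 100 uM maximum final.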
# [6] = STM_H9_NormalizedViability: Cytotoxicity Assessment at 120 hours in the Stemina devTOX quickPredict H9 human embryonic stem cell (hESC)-based Assay (AID 2283784)
# In short: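 CellTiter-Fluor RFU, background-subtracted, expressed relative to 0.1% DMSO neutral control by plate. Pluripotent H9 cells; treatment with daily re-dosing. Plates carried 1uM methotrexate (positive) and 5 nM methotrexate (negative) references.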
# [7] = ACEA_AR_antagonist_AUC_viability: ACEA Biosciences xCELLigence Real-Time Cell Analysis on Androgen Receptor Antagonism for Viability (AID 2283776);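 note: 22Rv1 human prostate cancer cells growing on impedance electrode plates; area under impedance growth curve at 80 h after dosing as viability; hits lower the growth signal relative to DMSO meaning cytotoxicity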
# In short: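 Real-time electrical impedance tracks 22Rv1 proliferation after continuous compound exposure (top 100 uM final, 1:4 steps, 8 concentrations). The 80 h area-under-curve serves as the cytotoxicity readout relative to DMSO.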
# [8] = biological target: AR (gene 367) (UniProt P10275); test: ACEA_AR_antagonist_80hr: ACEA Biosciences xCELLigence Real-Time Cell Analysis on Androgen Receptor Antagonism for Proliferation (AID 2283787);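 note: 22Rv1 human prostate cancer cells with growth followed by electrical impedance; hits lower the impedance growth signal relative to DMSO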
# In short: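 Impedance-based real-time growth of 22Rv1 prostate cells, read 80 h after dosing. Eight concentrations, 1:4 series, top 100 uM final (0.5% DMSO), n = 2; signal decrease scored against DMSO.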
# [9] = biological target: AR (gene 367) (UniProt P10275); test: ACEA_AR_agonist_80hr: ACEA Biosciences xCELLigence Real-Time Cell Analysis on Androgen Receptor Agonism for Proliferation (AID 2283783);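 note: hits increase impedance growth signal above DMSO baseline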
# In short: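 Eight concentrations, 1:4 serial dilution from a 100 uM final top, in biological duplicate. Impedance-based real-time growth of 22Rv1 cells after overnight baseline, recorded hourly and read at 80 hours. Controls: testosterone, MG132, assay media.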
# AR (gene 367), sequence (P10275 whole entry, looked up): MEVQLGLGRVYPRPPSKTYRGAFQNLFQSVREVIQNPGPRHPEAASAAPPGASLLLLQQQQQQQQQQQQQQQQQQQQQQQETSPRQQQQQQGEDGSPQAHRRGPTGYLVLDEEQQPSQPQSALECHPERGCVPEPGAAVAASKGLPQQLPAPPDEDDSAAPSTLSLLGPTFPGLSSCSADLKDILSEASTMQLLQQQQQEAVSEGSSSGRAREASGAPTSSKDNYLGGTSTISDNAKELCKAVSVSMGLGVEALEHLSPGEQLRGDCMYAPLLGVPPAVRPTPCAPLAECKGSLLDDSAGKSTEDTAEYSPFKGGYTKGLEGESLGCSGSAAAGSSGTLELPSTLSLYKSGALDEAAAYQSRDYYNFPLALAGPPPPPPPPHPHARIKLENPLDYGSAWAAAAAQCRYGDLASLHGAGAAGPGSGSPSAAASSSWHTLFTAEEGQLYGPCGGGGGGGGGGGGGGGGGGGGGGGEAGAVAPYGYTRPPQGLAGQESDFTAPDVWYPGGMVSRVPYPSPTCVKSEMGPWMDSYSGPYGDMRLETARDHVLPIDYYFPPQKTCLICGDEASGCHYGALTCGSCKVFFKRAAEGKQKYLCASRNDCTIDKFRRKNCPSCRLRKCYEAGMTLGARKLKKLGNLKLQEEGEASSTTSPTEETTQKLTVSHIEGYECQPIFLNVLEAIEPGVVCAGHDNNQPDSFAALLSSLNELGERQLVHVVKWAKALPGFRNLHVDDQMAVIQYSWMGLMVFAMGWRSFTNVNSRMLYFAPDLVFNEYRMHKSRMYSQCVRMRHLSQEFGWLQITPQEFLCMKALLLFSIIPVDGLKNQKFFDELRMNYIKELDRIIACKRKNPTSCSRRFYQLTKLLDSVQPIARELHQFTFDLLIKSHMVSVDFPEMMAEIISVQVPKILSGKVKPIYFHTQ
# Luciferin 4-monooxygenase (Photinus pyralis), sequence (P08659 whole entry, looked up): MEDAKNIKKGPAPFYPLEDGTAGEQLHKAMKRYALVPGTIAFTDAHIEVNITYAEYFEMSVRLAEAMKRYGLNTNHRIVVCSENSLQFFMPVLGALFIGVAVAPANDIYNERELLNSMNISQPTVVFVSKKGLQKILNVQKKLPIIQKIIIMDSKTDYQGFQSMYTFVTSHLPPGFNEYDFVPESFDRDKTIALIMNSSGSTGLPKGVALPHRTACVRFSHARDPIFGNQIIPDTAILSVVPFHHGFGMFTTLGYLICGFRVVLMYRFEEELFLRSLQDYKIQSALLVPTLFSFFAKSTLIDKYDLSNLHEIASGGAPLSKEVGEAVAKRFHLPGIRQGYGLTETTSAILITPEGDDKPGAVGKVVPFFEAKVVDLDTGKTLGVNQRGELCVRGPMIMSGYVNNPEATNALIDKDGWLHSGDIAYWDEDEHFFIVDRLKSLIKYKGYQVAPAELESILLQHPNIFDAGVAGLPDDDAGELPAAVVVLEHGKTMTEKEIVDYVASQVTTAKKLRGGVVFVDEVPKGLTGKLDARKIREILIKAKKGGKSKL
smiles,measurement,setting,value
CCOC(=O)Cc1cccc2ccccc12,outcome,[1],inactive
same,AC50,[2],50 µM (active)
O=S1(=O)OC(c2ccc(O)cc2)(c2ccc(O)cc2)c2ccccc21,AC50,[3],36.6 µM (active) and 21.5 µM (active)
same,outcome,[2],inactive
C#CC1(O)CC[C@H]2[C@@H]3CCC4=CCCC[C@@H]4[C@H]3CC[C@@]21C (stereo partly specified),outcome,[1],inactive
CN(C)c1ccc(N=Nc2ccccc2C(=O)O)cc1,AC50,[4],37.5 µM (active)
same,AC50,[5],6.64 µM (active)
same,AC50,[2],11.8 µM (active)
same,AC50,[6],68.1 µM (active)
CCOC(=O)c1ccccc1C(=C1C=C(Br)C(=O)C(Br)=C1)c1cc(Br)c(O)c(Br)c1,AC50,[4],3.9 µM (active)
Nc1ccc(N)c(Cl)c1,AC50,[4],13.5 µM (active)
same,AC50,[2],67.8 µM (active)
same,AC50,[6],18.7 µM (active)
CC(C)(C)c1ccc(N)cc1,outcome,[3],inactive
same,outcome,[7],inactive
same,outcome,[2],inactive
CCCCC/C=C\C/C=C\CCCCCCCC(=O)OC,outcome,[3],inactive
same,outcome,[5],inactive
same,outcome,[7],inactive
same,AC50,[2],65.3 µM (active)
CN(C)c1ccc(C(=N)c2ccc(N(C)C)cc2)cc1,AC50,[1],0.0018 µM (active)
same,outcome,[3],inactive
same,AC50,[5],3.18 µM (active)
same,AC50,[7],3.19 µM (active)
same,AC50,[2],32.3 µM (active)
CCCCCCCCCCCCCOP(=O)(O)O,outcome,[1],inactive
same,outcome,[3],inactive
same,outcome,[5],inactive
same,outcome,[7],inactive
same,AC50,[2],48.7 µM (active)
S=C(NC1CCCCC1)NC1CCCCC1,outcome,[1],inactive
same,outcome,[2],inactive
CC(C)(C)c1ccc(-c2ccc(C(C)(C)C)cc2)cc1,outcome,[3],inactive
same,outcome,[5],inactive
same,outcome,[7],inactive
same,outcome,[2],inactive
same,outcome,[8],inactive
COC(=O)c1c(C)cc(O)c(C)c1O,outcome,[1],inactive
same,outcome,[3],inactive
same,AC50,[7],4.23 µM (active)
same,outcome,[2],inactive
Oc1ccc(Cl)cc1Cc1cc(Cl)ccc1O,outcome,[1],inactive
same,AC50,[5],11.5 µM (active)
same,AC50,[7],8.53 µM (active)
same,AC50,[2],17.7 µM (active)
same,outcome,[9],inactive
same,AC50,[8],10.2 µM (active)
CCCCC/C=C\CCC=O,outcome,[1],inactive
same,AC50,[5],16.6 µM (active)
same,outcome,[7],inactive
same,outcome,[2],inactive
same,outcome,[9],inactive
same,outcome,[8],inactive
CCCCCCCC[N+](C)(CCCCCCCC)CCCCCCCC,AC50,[3],86 µM (active)
same,AC50,[5],1.03 µM (active)
same,AC50,[7],0.925 µM (active)
same,AC50,[2],1.92 µM (active)
C1=Cc2ccccc2C1,outcome,[3],inactive
same,outcome,[5],inactive
same,outcome,[7],inactive
same,outcome,[2],inactive

# Source: PubChem BioAssay (EPA / NIEHS)
